Test results as given in PubChem BioAssay AID1159580 (chemical genetic matrix, 2015).
The campaign covered roughly 5,500 compounds. About 2,000 (36%) were called active. Inconclusive results (about 18%) are left out. Cut-off read from the data, not from the text of the source: active = normalized growth mostly below about 0.91 (no sharp cut-off); inconclusive = no clear call, values can overlap the other calls; inactive = mostly above about 0.92. The list shows a part of the results.

Assay: chemical genetic growth profiling, strain panel (AID 1159580);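 note: tested at 20 µM; growth read once vehicle control cultures reached saturation at 30 °C; 1 = growth at the plate median or of vehicle wells; lower values mean less growth of the strain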
Conditions: S. cerevisiae deletion strains, growth OD

Measured: normalized growth

Cc1cccc(C(=O)NCN2CCN(c3ccccc3C#N)CC2)c1
inactive: locus YAL040C, strain CLN3, stronger effect = lower value 0.963 | locus YCL061C, strain MRC1 (second series), stronger effect = lower value 0.978 | locus YDR150W, strain NUM1, stronger effect = lower value 0.987 | locus YDR363W, strain ESC2, stronger effect = lower value 0.975 | locus YER002W, strain NOP16, stronger effect = lower value 0.974 | locus YGR229C, strain SMI1, stronger effect = lower value 0.942 | locus YJR075W, strain HOC1, stronger effect = lower value 0.978 | locus YMR307W, strain GAS1, stronger effect = lower value 1.01 | locus YNL175C, strain NOP13, stronger effect = lower value 0.979 | locus YNL197C, strain WHI3, stronger effect = lower value 0.976 | locus YNL224C, strain SQS1, stronger effect = lower value 0.993 | locus YOR083W, strain WHI5 (second series), stronger effect = lower value 0.982 | locus YPL241C, strain CIN2, stronger effect = lower value 0.982
